Results reported in PubChem BioAssay (NCATS).
Results filed as inconclusive are left out. A number with no mark means an inactive call. The source made the active and inactive calls. Calls follow the shape of the dose curve; as a rule, active = well fitted cell-killing curve with a large enough effect; inconclusive = small, poorly fitted or top-dose-only effect, or effect the other way; inactive = no such curve, though single readings can be large or run the other way.
Potency is read from the fitted curve at half-maximal effect.

Assay: Quantitative High-Throughput drug screen in 47 multiple myeloma cell lines against the NCATS MIPE library collection: AMO1_DSMZ cell viability assay (AID 1918927; also: nearly all actives have a fitted effect of over 30% in size)
Conditions: AMO1 myeloma cells viability, CellTiter-Glo ATP luminescence, 48 h; series mostly up to 45.8 µM; viability, % of DMSO: at the top concentration
Summary of the method: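 Myeloma cell lines, 500 cells per well, exposed to MIPE 4.0 library compounds for 48 h at 37C, 5% CO2. Viability from ATP by CellTiter-Glo luminescence; normalised to DMSO (100%) and media-only (0%) wells.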
For `CC[N+](CC)(CC)CCOc1cccc(OCC[N+](CC)(CC)CC)c1OCC[N+](CC)(CC)CC`, the “viability, % of DMSO” value was 107%.
In the case of `Cc1cc(C(C)(C)C)cc(C)c1CC1=NCCN1`, the “viability, % of DMSO” value is reported as 99.3%.
For `COC(=O)Nc1nc2ccc(C(=O)c3cccs3)cc2[nH]1`, the Potency was 0.001 µM (active).
With `CN(C)C(=N)N=C(N)N` the “viability, % of DMSO” value was 146%.
With `CC(COc1ccccc1)N(CCCl)Cc1ccccc1` (stereo not drawn) the “viability, % of DMSO” value was 127%.
With `Clc1ccc(C(c2ccccc2Cl)C(Cl)Cl)cc1` (stereo not drawn) the Potency was 1.87 µM (active).
With `Cc1cnc(C(=O)NCCc2ccc(S(=O)(=O)NC(=O)NC3CCCCC3)cc2)cn1` the “viability, % of DMSO” value was 94.1%.
With `CC(C)NCC(O)c1ccc(O)c(O)c1` (stereo not drawn) the Potency was 5.26 µM (active).
In the case of `CC(C)C(=O)Nc1ccc([N+](=O)[O-])c(C(F)(F)F)c1`, the Potency is reported as 4.69 µM (active).
With `CCOC(=O)Nc1ccc(NCc2ccc(F)cc2)nc1N` the Potency was 18.7 µM (active).
For `O=C(c1ccc(OCCN2CCCCC2)cc1)c1c(-c2ccc(O)cc2)sc2cc(O)ccc12`, the Potency was 20.9 µM (active).
In the case of `CN(Cc1cnc2nc(N)nc(N)c2n1)c1ccc(C(=O)N[C@@H](CCC(=O)O)C(=O)O)cc1`, the Potency is reported as 0.0166 µM (active).
For `Cc1ccccc1N1C(=O)c2cc(S(N)(=O)=O)c(Cl)cc2NC1C` (stereo not drawn), the “viability, % of DMSO” value was 112%.
For `C[C@@H]1CC(=O)NN=C1c1ccc(NN=C(C#N)C#N)cc1`, the “viability, % of DMSO” value was 90.6%.
In the case of `Cn1c(=O)c2[nH]cnc2n(C)c1=O`, the “viability, % of DMSO” value is reported as 128%.
In the case of `COc1ccc2[nH]cc(CCNC(C)=O)c2c1`, the Potency is reported as 0.235 µM (active).
In the case of `CN1CCN(CCCN2c3ccccc3Sc3ccc(Cl)cc32)CC1`, the Potency is reported as 16.6 µM (active).
With `COc1cc2nc(N3CCN(C(=O)c4ccco4)CC3)nc(N)c2cc1OC` the Potency was 5.9 µM (active).
